# Measurements reported in PubChem BioAssay.
# Active and inactive are the calls of the source. How the calls were made is not given here.
# Assay: inhibition of Brca1/Bard1 split-luciferase complementation, confirmation, counter-screen for Mdm2/MdmX interaction inhibitor project, luminescence, single concentration (AID 504668)
# Settings: Brca1/Bard1 bimolecular luciferase complementation counterscreen, at 8 µM, stronger effect = higher value
row,Structure (SMILES),inhibition
1,C[C@@]12C(=O)Nc3ccccc3C(=O)N1[C@H]1c3cc(Br)ccc3OC[C@@H]1[C@@H]2c1ccccc1,30.8% (active)
2,O=C(Nc1ccc(Cl)cc1)Nc1csc([N+](=O)[O-])c1,30.6% (active)
3,O=C(c1ccco1)N1CCN(C(=O)C2CCCc3c2[nH]c2ccc(Cl)cc32)CC1 (stereo not given),28.5% (active)
4,Cc1nnsc1C(=O)N/N=C/c1ccc2ccccc2c1O,30.1% (active)
5,CCC(C)n1c(=O)c(C(=O)Nc2ccccc2S(N)(=O)=O)c(O)c2ccccc21 (stereo not given),30.8% (active)
6,CC(=O)c1ccc(Sc2nnnn2-c2ccccc2)c([N+](=O)[O-])c1,30.1% (active)
7,CN1CCc2c(sc(NC(=O)c3ccc(S(=O)(=O)N4CCc5ccccc54)cc3)c2C(N)=O)C1,24.1% (active)
8,COc1ccc(C(=O)N/N=C(\Cc2ncc[nH]2)c2ccccc2)cc1,25.7% (active)
9,CC[C@]1(c2ccccc2OC)ON(c2ccccc2C(F)(F)F)C1=O,34.6% (active)
10,C/C(=N\Nc1nc(-c2ccccn2)nc2ccccc12)c1ccc(F)cc1,34.4% (active)
11,O=c1c2cc(Br)ccc2nc(-c2cccc(C(F)(F)F)c2)n1O,29.9% (active)
12,CC(Oc1ccc(F)cc1)C(=O)Nc1nc(-c2ccccn2)cs1 (stereo not given),35.6% (active)
13,Cc1cc(C)nc(SCc2ccc(C(=O)N/N=C/c3cccc(O)c3O)cc2)n1,35.2% (active)
14,O=C(N/N=C(\Cc1ncc[nH]1)c1ccccc1)c1ccncc1,30.3% (active)
15,COc1ccc([N+](=O)[O-])cc1NC(=S)NC(NC(=O)C(c1ccccc1)c1ccccc1)C(Cl)(Cl)Cl (stereo not given),29.2% (active)
16,COc1ccc2cc1Oc1ccc(cc1)C[C@H]1c3c(cc4c(c3Oc3cc5c(cc3OC)CCN(C)[C@@H]5C2)OCO4)CCN1C,31.6% (active)
17,CCOC(=O)N1C(=O)[C@@](c2ccc(Cl)cc2)(C(C)C)N1C(=O)OCC,33.2% (active)
18,Cc1ccccc1-c1cc(C(=O)Nc2sc(C(=O)OC(C)C)c(C)c2C#N)c2ccccc2n1,23.7% (active)
19,Cc1ccc(CSC(Nc2ccc(F)cc2)=C(C#N)C#N)cc1,24.3% (active)
20,COc1ccc(-c2csc(NC(=S)NC(=O)c3ccco3)n2)cc1Br,23.1% (active)

row,Structure (SMILES),inhibition
1,Cc1ccc2[nH]c(C(=O)N/N=C/c3ccccc3O)c(C)c2c1,25.3% (active)
2,CC(=O)NC(c1cc(Cl)c2cccnc2c1O)C1CC1 (stereo not given),33.4% (active)
3,CCOC(=O)c1c(CN(C)C)n(C)c2c(O)c(N=NC(N)=O)c3ccc(Br)cc3c12,27.9% (active)
4,C=C1C(O)[C@@H]2O[C@]3(CC[C@H](/C=C/C(C)[C@@H]4CC(C)=CC5(O[C@H](C[C@@](C)(O)CO)CCC5O)O4)O3)CC[C@H]2O[C@@H]1C(O)CC(C)[C@H]1OC2(CCCCO2)CCC1C (stereo not given in full),33.4% (active)
5,CCOc1ccc(OCc2ccc(C(=O)NN=Cc3ccc[nH]3)cc2)cc1,28% (active)
6,Cc1[nH]c(N=Nc2ccccc2)nc1N=Nc1ccccc1,24.1% (active)
7,COc1cc2c(O)c3c(c(-c4ccc5c(c4)OCO5)c2cc1OC)C(=O)OC3,26.1% (active)
8,CN(C)CCNC(=O)/C(=C/c1ccc(-c2ccc(Cl)cc2Cl)o1)NC(=O)c1ccccc1,26.3% (active)
9,Cc1cc(C)cc(NC(=O)CSc2ccc(-c3ccccn3)nn2)c1,31.7% (active)
10,Cc1cc(Nc2cccc([N+](=O)[O-])c2)n2c(nc3ccccc32)c1C#N,30.7% (active)
11,Cc1ccc(O)c(CNCCNCc2cc(C)ccc2O)c1,32.6% (active)
12,CCCN(CCC)CCNC(=O)C1CCN(Cc2nc(-c3ccc(Cl)cc3)oc2C)CC1,30.3% (active)
13,N#C/C(=N/Nc1ccc(OC(F)(F)F)cc1)C(N)=S,35% (active)
14,COc1ccc(OC)c2sc(NC(=O)CCS(=O)(=O)c3ccccc3)nc12,23.8% (active)
15,CCCCN(CC)CCNC(=O)c1cc2c(-c3ccc(Cl)cc3)nn(C)c2s1,31.2% (active)
16,N=c1c(C(=O)NC2CCCCC2)cc2c(=O)n3ccccc3nc2n1Cc1ccco1,33.2% (active)
17,CN1C(=O)/C(=C\c2cc(N=Nc3ccccc3)ccc2O)SC1=S,34.4% (active)
18,Cn1nccc1C(=O)N/N=C/c1c(O)ccc2ccccc12,31.1% (active)
19,O=C1c2ccccc2C(=O)c2c(Nc3ccc(CCO)cc3)ccc(O)c21,33.2% (active)
20,C=CCN=C1NN=C(c2cc(C)n(CCOC)c2C)CS1,31% (active)
